Source: PubChem BioAssay AID1851 (National Center for Advancing Translational Sciences (NCATS), 2009)
Out of some 16,000 compounds screened, about 5,700 (36%) were called active. Inconclusive results (about 24%) are left out. The list shows a part of the results. Unmarked numbers belong to inactive results. Calls come from the whole dose curve; as a rule, active = well fitted curve in the direction sought with a large enough effect; inconclusive = small, poorly fitted or top-dose-only effect, or effect the other way; inactive = no such curve, though single readings can be large or run the other way.

Molecular target: Cytochrome P450 1A2 (Homo sapiens) (UniProt P05177)
Sequence (P05177 whole entry, looked up): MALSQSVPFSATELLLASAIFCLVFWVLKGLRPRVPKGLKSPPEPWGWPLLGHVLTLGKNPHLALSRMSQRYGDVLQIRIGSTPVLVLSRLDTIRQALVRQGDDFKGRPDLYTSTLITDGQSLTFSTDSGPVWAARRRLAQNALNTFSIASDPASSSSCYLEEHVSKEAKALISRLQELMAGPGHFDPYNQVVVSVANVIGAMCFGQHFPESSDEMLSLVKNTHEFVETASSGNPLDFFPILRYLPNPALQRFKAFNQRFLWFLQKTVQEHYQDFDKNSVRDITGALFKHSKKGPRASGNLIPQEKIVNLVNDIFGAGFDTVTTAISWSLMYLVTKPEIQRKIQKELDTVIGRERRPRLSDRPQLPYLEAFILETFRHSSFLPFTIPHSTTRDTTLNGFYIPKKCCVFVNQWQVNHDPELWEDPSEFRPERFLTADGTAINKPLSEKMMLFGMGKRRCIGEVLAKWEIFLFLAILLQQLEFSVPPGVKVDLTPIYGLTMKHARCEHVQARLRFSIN
Assay: Cytochrome panel assay with activity outcomes
Conditions: recombinant CYP, pro-luciferin dealkylation, luminescence, p450-cyp1a2; series mostly up to 57.1 µM; activity, negative = inhibition: at the top concentration
% is set by controls: 0 for no effect and ±100 for the full control effect.

Compound | AC50 | activity, negative = inhibition
CCN(CC)C(=O)C1CCN(S(=O)(=O)c2ccc3oc4ccccc4c3c2)CC1 | – | -25.6%
COc1ncc2nc(-c3cc(F)cc(F)c3)c(=O)n(C)c2n1 | 2 µM (active) | –
COc1ccc(C(=O)N2CCC3(CC2)CN(C(=O)NC(C)C)C3)cc1 | – | -6.35%
CN(C)c1ncc2ncc(=O)n(CCc3ccccc3)c2n1 | 0.794 µM (active) | –
Cc1oc(-c2cccc(Cl)c2)[n+]([O-])c1C | 4.47 µM (active) | –
Cc1ccsc1/C=N/Nc1nc(Cl)c(Cl)cc1Cl | 2 µM (active) | –
Nc1nonc1-c1noc(CCCN2C(=O)c3ccccc3C2=O)n1 | 14.1 µM (active) | –
CCc1cc2c(nc1CC)CCN(CC/C(C)=N/O[C@@H]1O[C@H](COC(C)=O)[C@H](OC(C)=O)[C@H](OC(C)=O)[C@H]1OC(C)=O)C2 | – | 0.132% [at 11.4 µM]
CCOC(=O)c1cnc2ccc(C)cc2c1Sc1ccccc1C(=O)OC | 3.55 µM (active) | –
CN1CCC(=NNC(=O)CSCc2ccccc2)CC1 | 14.1 µM (active) | –
O=C(N/N=C/c1ccc(Cl)cc1Cl)Nc1ccccc1 | 1 µM (active) | –
CS(=O)(=O)Nc1cccc(-c2cc(Nc3ccccc3)ncn2)c1 | 0.398 µM (active) | –
Cc1cc2ccccc2c[n+]1CC(O)C[n+]1cc2ccccc2cc1C | – | -17.4% [at 11.4 µM]
CCCn1cnc2c1c(=O)n(CCCCC(C)=O)c(=O)n2C | 12.6 µM (active) | –
COc1cccc(Nc2ncc3nc(C)c(=O)n(C)c3n2)c1 | 1 µM (active) | –
COc1ccccc1CC(=O)O/N=C(\N)Cc1cccc2ccccc12 | 11.2 µM (active) | –
Cc1cc(NC(=O)CSc2nc3ccccc3c(=O)n2CCCC(=O)NCc2ccco2)n[nH]1 | – | -16%
CCCn1nc(NC(=O)CC(C)C)c2cc3ccccc3nc21 | 1.58 µM (active) | –
Cc1cccc(/C(N)=N/OC(=O)CCCN2C(=O)c3ccccc3C2=O)c1 | 15.8 µM (active) | –
O=C(Nc1ccccc1)N1CC[C@@]2(CCCN(C(=O)c3cnccn3)C2)C1 | – | -8.64%
Cc1ccc2cc(C(=O)O)c(C)nc2c1 | – | -6.36%
C#CCSc1nnc(-c2cc3c(C(F)(F)F)nn(C)c3s2)n1C | 1.12 µM (active) | –
Cc1ccc(C(=O)Cn2nnc3c(sc4nc5c(c(-c6ccccc6)c43)CCC5)c2=O)cc1 | – | -16.3%
COc1ccc(/C=C2\SC(=O)N(CCNC(=O)C3CC(=O)N(c4ccccc4)C3)C2=O)cc1 (configuration not stated) | – | -15.8%
CC(=O)Nc1nnc(SCc2ccc(F)cc2)s1 | 10 µM (active) | –

Compound | AC50 | activity, negative = inhibition
FC(F)(F)c1ccccc1-c1nc(NCc2cccnc2)c2ccccc2n1 | 2 µM (active) | –
O=C(c1ccncc1)N1CCC2(CC1)CCN(c1ccccc1)CC2 | – | -23.6%
CCOC(=O)CN1C(=O)Nc2ccc(Br)cc2C1c1ccccc1 (configuration not stated) | 3.16 µM (active) | –
CC(NC(=O)CN1CCCC1)C12CC3CC(CC(C3)C1)C2 (configuration not stated) | – | -12.1%
CCOC(=O)N/N=C1/C[C@@H](O)[C@@H](O)[C@@H]2[C@@H]3C(=O)N([C@@H](C)c4ccccc4)C(=O)[C@H]3CC[C@@H]12 | – | 3.79% [at 11.4 µM]
O=C(CN1CCc2ccccc21)NC(=O)NCc1ccco1 | 6.31 µM (active) | –
Cc1ccc(-c2csc(N3CCC(NS(=O)(=O)c4ccc5c(c4)OCCO5)CC3)n2)cc1 | 5.01 µM (active) | –
c1ccc(-c2nnc(SCc3nc4ccccc4[nH]3)n2Cc2ccco2)cc1 | 14.1 µM (active) | –
O=S(=O)(c1ccc(F)cc1)N1CCCC(CO)C1 (configuration not stated) | – | 2.77%
CCC(Sc1nc(C)cc(=O)[nH]1)C(=O)Nc1nc2c(s1)CCCC2 (configuration not stated) | 12.6 µM (active) | –
O=C(c1cccs1)n1nc(-c2ccc(Cl)cc2)nc1NCc1ccco1 | 0.316 µM (active) | –
COc1cc2c(cc1OC)[C@H](c1ccccc1)CN(C)CC2 | – | -1.36%
O=c1cnc2cncnc2n1Cc1ccccc1 | 25.1 µM (active) | –
Cc1nc(SCC(=O)Nc2c(C)nn(C)c2C)c2cnn(-c3ccccc3)c2n1 | – | -21.6%
Cc1nc(SCC(=O)NCCc2ccc(Cl)cc2)nc(C)c1C | 20 µM (active) | –
O=C(O)c1cc(S(=O)(=O)NCC2CCCO2)ccc1Cl (configuration not stated) | – | -17.5%
CC[N+](CC)(CC)CC(=O)Nc1c(C)cccc1C | – | 1.71%
CC(C)(C)N1C(=O)[C@H]2[C@@H]3[C@H](O)C=CC(=O)[C@H]3CC[C@H]2C1=O | – | -5.4% [at 11.4 µM]
COc1cccc(Cn2c(=O)cnc3cnc(OCc4ccccc4)nc32)c1 | 12.6 µM (active) | –
COc1ccc(C(=O)NC(=S)NCc2ccccc2)cc1 | 3.16 µM (active) | –
Nc1[nH]c(=O)nc2c1ncn2[C@H]1O[C@@H](CO)[C@@H](O)[C@@H]1O | – | -0.635% [at 11.4 µM]
COc1ccc(Oc2ncc3nc(C)c(=O)n(C[C@H]4CCCO4)c3n2)cc1 | 12.6 µM (active) | –
C[C@@](O)(CNS(=O)(=O)c1ccccc1)c1ccccc1 | – | -17.4% [at 11.4 µM]
COc1ccccc1N1CCN(CCCCNC(=O)c2ccc(-c3ccc(C(C)=O)cc3)cc2)CC1 | 25.1 µM (active) | –
CC1=CC(=O)C=CC1(C)C(Cl)(Cl)Cl (configuration not stated) | – | -2.86%

Compound | AC50 | activity, negative = inhibition
Cc1nc2cnc(N3CCN(C)CC3)nc2n(CCc2ccccc2)c1=O | 10 µM (active) | –
C#CC[N+](CC)(CC)CC#Cc1cccc(Cl)c1 | – | -7.67%
CNc1cc(-c2ccccc2C(F)(F)F)ncn1 | 15.8 µM (active) | –
CC(=O)Nc1ccc(N2CCCCC2)c(C(=O)Nc2cccc(C)c2)c1 | 14.1 µM (active) | –
COc1cc2c(cc1OC)C(C(=O)Nc1ccc3c(c1)OCCO3)C(c1cccnc1)N(C)C2=O (configuration not stated) | – | -15.2%
COc1ccccc1-c1cncnc1NCc1cccc(C)c1 | 5.01 µM (active) | –
Cc1ccccc1-c1nc(NCc2cccnc2)c2ccccc2n1 | 0.501 µM (active) | –
O=C1C2=CC[C@H]3C(=O)N(c4cccc(Oc5ccccc5)c4)C(=O)[C@@H]3[C@@H]2[C@H](O)[C@@H]2O[C@H]12 | – | -1.58% [at 11.4 µM]
NS(=O)(=O)c1ccc(NCc2cnc3ccccc3n2)cc1 | – | -18.2% [at 2.29 µM]
Cc1ccc(C(=O)NNC(=O)CSc2nnc3c(n2)[nH]c2ccc(F)cc23)cc1 | – | -20.5%
O=C(c1ccccc1Nc1ccc(SC(F)F)cc1)N1CCCCC1 | 14.1 µM (active) | –
CNC(=O)Oc1ccc2c(c1)[C@@]1(C)CCN(C)[C@@H]1N2C | – | -15.8%
CCOC(=O)c1c(CC(C)C)csc1NC=O | 0.224 µM (active) | –
CC(C)c1ccc(C(=O)CC2(O)C(=O)N(CN3CCOCC3)c3ccccc32)cc1 (configuration not stated) | – | -15.9%
COc1ccccc1-c1cncnc1-n1ccnc1 | 12.6 µM (active) | –
C/C(CCC(=O)OC[C@@H]1O[C@H](C#Cc2ccccc2)C=C[C@@H]1Oc1ccc(C)cc1)=N/OC[C@@H](O)COCc1ccco1 | – | -4.08% [at 11.4 µM]
Cc1nc2ncnn2c(C)c1CCC(=O)N1CCN(C(=O)c2ccco2)CC1 | – | 2.36%
OC[C@@H]1NC[C@@H](O)[C@H]1O | – | -7.03%
CCCCc1[nH]c(=O)c(C#N)c2c1CCCC2 | 5.01 µM (active) | –
Cc1nc(SCC(=O)c2cc3ccccc3oc2=O)c(C#N)c(C)c1C(=O)Nc1ccccc1 | – | -7.52%
Cc1cccc(CN(C)CCc2ccccn2)c1 | – | -8.65%
FC(F)(F)c1ccccc1-c1nc(NC2CC2)c2ccccc2n1 | 0.398 µM (active) | –
O=C(NCC1CCCO1)c1ccc2c(=O)n(Cc3ccco3)c(SCC(=O)N3CCCC3)nc2c1 (configuration not stated) | – | -4.77%
CC(=O)c1c(O)cc(=O)n(-c2ccccc2)c1-c1cccc2ccccc12 | – | 8.95%
CCC/C=C(\CCC)C(NC(=O)c1ccc(C(F)(F)F)cc1)c1ccc(C(F)(F)F)cc1 (configuration not stated) | inactive | –

Compound | AC50 | activity, negative = inhibition
c1ncc(-c2ccc3c(c2)OCO3)c(NCCc2cnc[nH]2)n1 | 0.398 µM (active) | –
O=C(NCCN1CCCC1)C1(S(=O)(=O)c2ccc(Cl)cc2)CC1 | – | -19.8%
Oc1ccc2ccccc2c1/C=C\c1ccc2c(Br)cc(Br)c(O)c2n1 | 3.98 µM (active) | –
c1csc(CNCCCN2CCOCC2)c1 | – | -8.37%
COC(=O)C/C=C\[C@@H](C)[C@@H](/C=N\O[C@@H](C)c1cc(-c2c(C)cc(C)cc2C)no1)NS(=O)(=O)c1ccc(C)cc1 | – | 4.06% [at 11.4 µM]
c1ccc(NN(Cc2cnccn2)c2ccccc2)cc1 | 2 µM (active) | –
COC(=O)c1[nH]c2cc(OC)ccc2c1NC(=O)CCN1CCSCC1 | 1.41 µM (active) | –
CCOC(=O)C1CCCN(C(=O)/C=C/c2cccc([N+](=O)[O-])c2)C1 (configuration not stated) | 11.2 µM (active) | –
CCN(CC)S(=O)(=O)c1ccc(C(=O)Nc2ncn(Cc3ccccc3)n2)cc1 | – | -10.7%
CC(=O)OC1COC(N2CCc3cc([N+](=O)[O-])ccc32)C(OC(C)=O)C1OC(C)=O (configuration not stated) | – | 0.819%
COc1ccc(NC(=O)N2CCCC2C(=O)Nc2ccccc2)cc1 (configuration not stated) | – | -29.6%
C[C@@H](C(=O)Nc1ccc2ccccc2c1)[C@@H]1C[C@@]1(C)[C@@H](NC(=O)c1ccncc1Cl)c1ccccc1 | 25.1 µM (active) | –
COC(=O)[C@@H]1O[C@@H](c2c(OC)c(OC)c(C)c(OC)c2OC)[C@H](C)[C@@H](O)[C@@H]1C | – | -4.49% [at 11.4 µM]
O=C1C=CC(=Nc2cccc3c(N=C4C=CC(=O)O4)cccc23)O1 | – | -14% [at 11.4 µM]
COCCn1c(=O)c(-c2cc(F)cc(F)c2)nc2cnc(Oc3ccccc3)nc21 | 5.01 µM (active) | –
Cc1ccccc1-c1nccc(NCc2cccnc2)n1 | 0.2 µM (active) | –
COC(=O)c1cc(OC)c(OC)cc1NC(=O)CSc1ccc(C)cc1 | 1.78 µM (active) | –
CN(C)/C=C/C(=O)c1ccc(Cl)cc1 | 4.47 µM (active) | –
O=c1c2c(-c3cccs3)csc2ncn1-c1ccc(Br)cc1 | 0.794 µM (active) | –
Cc1cc(C(=O)NNCc2ccccc2)no1 | 12.6 µM (active) | –
Cc1cc(=O)oc(C)c1C(=O)N1CCCCC1 | – | 2.37%
CSc1ccc(C#N)cc1NC(=O)c1cccc(Cl)c1 | 6.31 µM (active) | –
